Where a name gives a salt, the structure may show the parent alone.
Tests used:
RIVA [1] = assay: growth inhibition by drug plus 177Lu-lilotomab satetraxetan (1 - RLU/untreated control) (fraction); higher = stronger inhibition; details: 177Lu-lilotomab satetraxetan 0.5 ug/ml
Outline: (§1)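 RIVA or U-2932 cells were left untreated or pretreated for 18 h with a radiolabelled anti-CD37 antibody conjugate (~600 MBq/mg) at 0.5 µg/ml for RIVA or 1 µg/ml for U-2932. The cells were then washed and seeded at 3,000 cells/well on plates pre-printed with the Selleck Cambridge Cancer Compound library, dosed at 10/100 nM for RIVA and 10/1,000 nM for U-2932. From day 3, RealTime-Glo luminescence was read daily after 1 h at 37°C. Growth inhibition was taken as one minus RLU over the mean of the untreated no-drug wells, of which there were 48 per plate.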

U-2932 [2] = assay: growth inhibition by drug alone (1 - RLU/untreated control) (fraction); higher = stronger inhibition; details: 177Lu-lilotomab satetraxetan 0 ug/ml
Outline: as §1

RIVA [3] = assay: as above; details: 177Lu-lilotomab satetraxetan 0 ug/ml
Outline: as §1

U-2932 [4] = assay: growth inhibition by drug plus 177Lu-lilotomab satetraxetan (1 - RLU/untreated control) (fraction); higher = stronger inhibition; details: 177Lu-lilotomab satetraxetan 1 ug/ml
Outline: as §1

SMILES | growth inhibition by drug plus 177Lu-lilotomab satetraxetan (RIVA [1]; 100 nM, time (day): 5) | growth inhibition by drug plus 177Lu-lilotomab satetraxetan (RIVA [1]; 100 nM, time (day): 6) | growth inhibition by drug alone (U-2932 [2]; 10 nM, time (day): 3) | growth inhibition by drug alone (U-2932 [2]; 10 nM, time (day): 4) | growth inhibition by drug alone (U-2932 [2]; 10 nM, time (day): 5) | growth inhibition by drug alone (U-2932 [2]; 10 nM, time (day): 6) | growth inhibition by drug alone (U-2932 [2]; 1000 nM, time (day): 3) | growth inhibition by drug alone (U-2932 [2]; 1000 nM, time (day): 4) | growth inhibition by drug alone (U-2932 [2]; 1000 nM, time (day): 5) | growth inhibition by drug alone (U-2932 [2]; 1000 nM, time (day): 6) | growth inhibition by drug alone (RIVA [3]; 10 nM, time (day): 3) | growth inhibition by drug alone (RIVA [3]; 10 nM, time (day): 4) | growth inhibition by drug alone (RIVA [3]; 10 nM, time (day): 5) | growth inhibition by drug alone (RIVA [3]; 10 nM, time (day): 6) | growth inhibition by drug alone (RIVA [3]; 100 nM, time (day): 3) | growth inhibition by drug alone (RIVA [3]; 100 nM, time (day): 4) | growth inhibition by drug alone (RIVA [3]; 100 nM, time (day): 5) | growth inhibition by drug alone (RIVA [3]; 100 nM, time (day): 6) | growth inhibition by drug plus 177Lu-lilotomab satetraxetan (U-2932 [4]; 10 nM, time (day): 3) | growth inhibition by drug plus 177Lu-lilotomab satetraxetan (U-2932 [4]; 10 nM, time (day): 4) | growth inhibition by drug plus 177Lu-lilotomab satetraxetan (U-2932 [4]; 10 nM, time (day): 5) | growth inhibition by drug plus 177Lu-lilotomab satetraxetan (U-2932 [4]; 10 nM, time (day): 6) | growth inhibition by drug plus 177Lu-lilotomab satetraxetan (U-2932 [4]; 1000 nM, time (day): 3) | growth inhibition by drug plus 177Lu-lilotomab satetraxetan (U-2932 [4]; 1000 nM, time (day): 4) | growth inhibition by drug plus 177Lu-lilotomab satetraxetan (U-2932 [4]; 1000 nM, time (day): 5) | growth inhibition by drug plus 177Lu-lilotomab satetraxetan (U-2932 [4]; 1000 nM, time (day): 6) | growth inhibition by drug plus 177Lu-lilotomab satetraxetan (RIVA [1]; 10 nM, time (day): 3) | growth inhibition by drug plus 177Lu-lilotomab satetraxetan (RIVA [1]; 10 nM, time (day): 4) | growth inhibition by drug plus 177Lu-lilotomab satetraxetan (RIVA [1]; 10 nM, time (day): 5) | growth inhibition by drug plus 177Lu-lilotomab satetraxetan (RIVA [1]; 10 nM, time (day): 6) | growth inhibition by drug plus 177Lu-lilotomab satetraxetan (RIVA [1]; 100 nM, time (day): 3) | growth inhibition by drug plus 177Lu-lilotomab satetraxetan (RIVA [1]; 100 nM, time (day): 4)
CC(=O)O[C@H]1C(=O)[C@@]2(C)[C@H]([C@H](OC(=O)c3ccccc3)[C@]3(O)C[C@H](OC(=O)[C@H](O)[C@@H](NC(=O)c4ccccc4)c4ccccc4)C(C)=C1C3(C)C)[C@]1(OC(C)=O)CO[C@@H]1C[C@@H]2O [Paclitaxel (Taxol)] | 0.984 | 0.986 | – | – | – | – | – | – | – | – | – | – | – | – | – | – | – | – | – | – | – | – | – | – | – | – | – | – | – | – | – | –
O=C(NCCCNc1nc(Nc2cccc(NC(=O)N3CCCC3)c2)ncc1I)c1cccs1 | 0.603 | 0.64 | 0.201 | 0.14 | 0.0194 | 0.047 | 0.0736 | 0.137 | 0.35 | 0.462 | 0.342 | 0.272 | 0.262 | 0.207 | 0.339 | 0.317 | 0.346 | 0.36 | 0.198 | 0.238 | 0.304 | 0.353 | 0.223 | 0.302 | 0.491 | 0.618 | 0.795 | 0.787 | 0.812 | 0.838 | 0.547 | 0.558
CCN[C@H]1C[C@H](C)S(=O)(=O)c2sc(S(N)(=O)=O)cc21 [Dorzolamide HCL] | 0.389 | 0.37 | -0.0781 | -0.0488 | -0.0257 | 0.0748 | 0.15 | 0.182 | 0.141 | 0.205 | -0.103 | -0.133 | -0.166 | -0.25 | -0.0335 | -0.0982 | -0.134 | -0.179 | -0.0513 | -0.0344 | -0.00192 | 0.152 | 0.0973 | 0.164 | 0.191 | 0.279 | 0.311 | 0.443 | 0.471 | 0.489 | 0.267 | 0.375
COc1ccc(C2=N[C@@H](c3ccc(Cl)cc3)[C@@H](c3ccc(Cl)cc3)N2C(=O)N2CCNC(=O)C2)c(OC(C)C)c1 [Nutlin-3] | 0.479 | 0.496 | -0.04 | -0.0423 | -0.094 | -0.287 | -0.0802 | -0.0948 | -0.145 | -0.237 | -0.198 | -0.261 | -0.371 | -0.533 | -0.567 | -0.492 | -0.511 | -0.69 | -0.0474 | 0.00784 | 0.0366 | 0.0903 | -0.00272 | -0.0242 | 0.00355 | 0.11 | 0.386 | 0.472 | 0.502 | 0.521 | 0.328 | 0.467
Cc1ccc(NC(=O)c2ccc(CN3CC[C@H](N(C)C)C3)c(C(F)(F)F)c2)cc1Nc1nccc(-c2cncnc2)n1 [Bafetinib (INNO-406)] | 0.513 | 0.535 | 0.0934 | 0.0624 | -0.0124 | 0.0553 | 0.0275 | -0.0147 | -0.073 | 0.062 | 0.236 | 0.204 | 0.191 | 0.188 | -0.279 | -0.213 | -0.225 | -0.275 | 0.0136 | 0.0566 | 0.138 | 0.239 | 0.00697 | 0.00776 | 0.0531 | 0.226 | 0.594 | 0.623 | 0.652 | 0.658 | 0.392 | 0.503

— the supplement of paper PMC6897291
